# Rows were chosen to be rich in hits. Some 2.9% of all compounds tested hit in one or more screens of this group.
# ADAM10 inh: inhibits human ADAM10; O14672; recombinant ADAM10, EDANS/DABCYL FRET peptide cleavage, 3 h; inhibition, % at 7 µM; actives 0.62% (n = 370,000); AID 720582;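 active means inhibition above a per-campaign cutoff equal to the mean of compounds falling between control-based bounds plus 3 SD, cut at about 20% in these data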;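 further: 0% = DMSO wells while the 100% control is not disclosed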
# KLK7 zymogen act: proKLK7 (human) activation, primary screen; P49862; actives 0.9% (n = 370,000); activation, % at 7 µM; AID 652039; purified proKLK7, EDANS-DABCYL substrate fluorescence; 100% is mature enzyme control, 0% vehicle;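 active means activation above the mean of all tested compounds plus 3 SD, computed per campaign excluding outliers beyond control limits, cut at about 13% in these data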
# ADAM17 inh: inhibitors of human ADAM17; recombinant ADAM17, EDANS/DABCYL FRET peptide cleavage; actives 0.83% (n = 370,000); P78536; inhibition, % at 6.95 µM;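 active means inhibition above the mean of compounds lying between control limits plus 3 SD, set per campaign, cut at about 8.5% in these data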;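 further: 0% = DMSO-only wells as the low control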
# PLCb3 inh: inhibitors of human phospholipase C beta3; AID 720704; Purified PLC-beta3, fluorogenic substrate, fluorescence; inhibition, % at 12.2 µM; Q01970; actives 0.18% (n = 370,000); in the data active means inhibition above about 11%;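 further: 0% = median of compound wells on plate and 100% = full blocker control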
# PLCg1 inh: PLC-gamma1 (human) inhibition, primary screen; P19174; purified PLC-gamma1, fluorogenic substrate, fluorescence; inhibition, % at 12.2 µM; actives 0.84% (n = 370,000); AID 720700
# PLCg1 ctr: counter-screen for PLC-beta3 inhibitors: inhibitors of human PLC-gamma1 | inhibition, % at 12.3 µM | actives 3.1% (n = 3,300) | shares compounds with PLCg1 inh | purified PLC-gamma1, fluorogenic substrate, fluorescence
# PLCb3 confirm: human PLC-beta3 inhibition, confirmation; shares compounds with PLCg1 inh; purified PLC-beta3, fluorogenic substrate fluorescence; inhibition, % at 12.3 µM; actives 1% (n = 3,300); AID 743261; in the data active means inhibition above about 11%
# An asterisk follows results filed as active; i = inactive; . = no result given. Unless noted, no stated cut-off is given here; in the data, active means inhibition above about 9.5%; inactive means the rest.
SMILES,ADAM10 inh,KLK7 zymogen act,ADAM17 inh,PLCb3 inh,PLCg1 inh,PLCg1 ctr,PLCb3 confirm
C=CCC[C@@H](Cc1ccc(F)cc1)C(=O)OC[C@H](Cc1c[nH]c2ccccc12)NC(=O)[C@@H](CC=C)CC(=O)N[C@@H](CO)Cc1ccccc1,16,2,8,6,10*,-7,-4
COc1ccc([C@@H]2[C@@H]3C(=O)N(C(C)(C)C)C(=O)[C@@H]3[C@]3(Cc4ccccc4)C(=O)N(c4ccc(C(F)(F)F)cc4)C(=O)N23)cc1,8,0,0,1,0,.,.
COc1ccc(CNCc2ccncc2)c(OC)c1,-3,0,-4,-5,-1,.,.
Cc1ccc(NC(=O)n2ncc3c(C)cccc32)c(C)c1,-6,0,-3,-2,11*,-6,-1
COc1ccccc1CCCNC(=O)C1CCC(=O)N(CCc2cccc(F)c2)C1 (stereo not given),0,0,-1,-3,1,.,.
O=C(NCCc1cccs1)Nc1nnc([C@H]2C[C@H](O)[C@@H](CO)O2)s1,-3,0,2,-2,11*,-12,-8
NC(=O)c1ccccc1OCc1cccc2ccccc12,-1,0,2,-3,2,.,.
CCSc1nc2ccccc2n1CC(=O)OC,9,0,3,7,13*,-2,4
COC(=O)CC1OCC=C2CN3CCC45C6=CC(=O)C(=O)C([N+](=O)[O-])=C6NC4C1C2CC35 (stereo not given),-20,-2,-5,-4,3,.,.
c1nc(NCC2CCOC2)c2cc(-c3ccc4c(c3)OCO4)ccc2n1 (stereo not given),-96,.,-33,-192,-127,.,.
O=C(NCc1ccccc1)C(C1CC1)n1c(-c2cccs2)nc2ccccc21 (stereo not given),-112,1,-31,-11,-10,.,.
COc1cc(NS(=O)(=O)c2ccc(NC(=O)CN3C(=O)c4ccccc4C3=O)cc2)nc(OC)n1,2,0,-1,5,12*,3,10
Cc1nnc(N/N=C/c2ccc([N+](=O)[O-])cc2)n1N,4,0,-4,9,20*,8,8
O=C(Nc1nc(COc2ccccc2)cs1)C12CC3CC(CC(C3)C1)C2,11,1,4,11*,9,8,9
N#CCCSCc1ccc(C(=O)O)o1,-2,0,0,6,4,.,.
Cc1ccccc1C(=O)c1cccn1CC(=O)NCCN1CCN(c2cccc(C)c2C)CC1,13,0,5,5,9,.,.
O=C(CC1SCCNC1=O)Nc1cc(Cl)cc(Cl)c1 (stereo not given),12,0,4,12*,3,2,-3
CCOc1cc(/C=C2/C(=O)N(c3ccccc3)N=C2C)ccc1OC(=O)c1ccco1,-1,0,3,3,10*,-4,-3
COc1ccc(OC)c(C2C3=C(CC(C)(C)CC3=O)Nc3nnnn32)c1 (stereo not given),-20,-3,-9,-3,0,.,.
Cc1cc(C)c(S(=O)(=O)Nc2ccc(O)cc2)c(C)c1,2,0,-3,-1,-2,.,.
Cc1ccc(NC(=O)CSc2nnc(-c3cnccn3)n2C)cc1C,-9,-1,1,-8,9.7*,-4,0
CCOc1ccc2nc(C)cc(Nc3cccc([N+](=O)[O-])c3)c2c1,9,6,7,8,11*,-2,-1
N#C/C(=C\c1cc(O)c(O)c(O)c1)C(N)=O,-4,6,-5,-23,18*,5,-9
Cc1cccc(OC(=O)c2cncc(Br)c2)c1,-8,0,-3,-3,3,.,.
O=S(=O)(C/C(=C/CO)S(=O)(=O)c1ccccc1)c1ccccc1,1,0,0,4,9.7*,-3,1
SMILES,ADAM10 inh,KLK7 zymogen act,ADAM17 inh,PLCb3 inh,PLCg1 inh,PLCg1 ctr,PLCb3 confirm
Cc1nc(SCC(=O)Nc2cccc(S(=O)(=O)N3CCOCC3)c2)nc(C)c1C,7,0,7,4,14*,-6,-3
CC(=O)Nc1ccc(Sc2ccc([N+](=O)[O-])o2)cc1,4,0,2,4,10*,5,-6
Cc1nccn1CCOc1ccccc1Cl,9,0,6,1,10*,-6,-1
C[C@@H]1OCN(C)[C@H]2C[C@H]3c4[nH]c5cccc(-c6cccc(F)c6)c5c4CCN3C(=O)[C@@H]12,-80,-4,-26,-37,-25,.,.
Cc1ccc(C(C(=O)NC(C)(C)C)N(CC2CCCO2)C(=O)c2csnn2)cc1 (stereo not given),-2,1,-1,-6,3,.,.
O=C(Nc1ccccc1)c1cc([N+](=O)[O-])ccc1NC1CCCCC1,0,0,4,9,9.8*,-1,-3
O=C(O)c1ccc([N+](=O)[O-])c(CS(=O)(=O)c2ccccc2)c1,-2,0,-1,-2,-1,.,.
COC(=O)c1cc2occc2n1CC(=O)Nc1cc(OC)cc(OC)c1,0,1,0,-4,-4,.,.
CCOC(=O)CNC(=O)Cc1ccc(Cl)cc1,10,0,1,-3,10*,-4,0
Cc1ccc(S(=O)(=O)N2C3CC(c4ccccc4)N(S(=O)(=O)c4ccccc4Cl)CC3C(=O)C[C@H]2c2ccccc2)cc1 (stereo not given in full),12,0,4,4,3,.,.
COc1ccc(Cc2nnc(N/N=C/c3ccc(Br)cc3)[nH]c2=O)cc1OC,-5,0,-4,-7,1,.,.
COc1cccc2c1C(=O)C=C(C)C2=O,-6,0,-1,-25,-31,.,.
COc1ccc(CN2C3=NC(c4ccccc4)CC(=O)N3/C(=C\c3ccccc3)C2c2ccccc2)c(OC)c1 (stereo not given),6,.,2,-3,-2,.,.
Cc1cccc(NC2=C(Cl)C(=O)OC2OC(C)C)c1 (stereo not given),5,0,8,7,10*,6,1
CN1C(=O)c2cccc3c(S(=O)(=O)Nc4ccc(O)c(C(=O)O)c4)ccc1c23,2,2,-1,-9,-7,.,.
CCCNC(=O)C(Cc1ccc(OC)cc1)NC(=O)c1ccc(C#N)cc1 (stereo not given),-6,0,-3,1,0,.,.
CC(=O)C1=CCC(c2ccccc2)N(Cc2ccccc2)C1 (stereo not given),-8,0,-2,-3,-2,.,.
CC(C)=NOc1nc(N(C)C)nc(N2CCOCC2)n1,9,0,2,11*,11*,-2,0
